Bioassay records deposited in PubChem by Johns Hopkins Ion Channel Center.
Shown are actives, neighbours in structure and some others; about 1.6% of the full set was active somewhere.
KCNQ2 block: KCNQ2 (rat) channel inhibition. CHO-K1 KCNQ2, FluxOR thallium flux, 20 min; hits give low values. AID 2156. 310,000 compounds, 1.1% hits. B-score at 10 µM;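 active means fluorescence ratio B-score at most minus 3 library SDs, with starting brightness B-score within 2 library SDs, cut at about -5.5 in these data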
KCNQ2 pot: enhances the rat KCNQ2 potassium channel; O88943; CHO-K1 KCNQ2, FluxOR thallium flux fluorescence; hits give high values; B-score at 10 µM; 310,000 compounds, 0.54% hits;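 active means fluorescence ratio B-score at least 3 SD of library B-scores, with initial fluorescence B-score within 3 of them, cut at about 5.3 in these data; same plate scores as AID 2156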;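 further: B-score of peak minus minimum over baseline fluorescence ratio after K+ and Tl+ stimulus; positive B-score means potentiation of KCNQ2 with more thallium influx and brighter signal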
KCNQ2 inh conf: confirmation of rat KCNQ2 potassium channel inhibitors; KCNQ2-expressing cells, thallium flux, inhibition; hits give low values; shares compounds with KCNQ2 block; 1,000 compounds, 57% hits; activity change, negative = inhibition, % at 10 µM;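 further: 0% = vehicle wells and values are ratio percent relative to vehicle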
KCNQ1 spec: human KCNQ1 activity in KCNQ2 inhibitor specificity screen; shares compounds with KCNQ2 block; KCNQ1-expressing cells, FluxOR thallium flux fluorescence; hits give low values; activity change, negative = inhibition, % at 10 µM; 1,000 compounds, 15% hits;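 active means activity change at least 3 SD of negative controls below their mean in both duplicate wells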;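 further: CHO cells stably transfected with KCNQ1 and depolarized by potassium stimulus; peak minus minimum fluorescence over baseline after thallium addition; 0% = vehicle negative control and -100% = blank without thallium stimulus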
Target sequence (P51787 whole entry, looked up): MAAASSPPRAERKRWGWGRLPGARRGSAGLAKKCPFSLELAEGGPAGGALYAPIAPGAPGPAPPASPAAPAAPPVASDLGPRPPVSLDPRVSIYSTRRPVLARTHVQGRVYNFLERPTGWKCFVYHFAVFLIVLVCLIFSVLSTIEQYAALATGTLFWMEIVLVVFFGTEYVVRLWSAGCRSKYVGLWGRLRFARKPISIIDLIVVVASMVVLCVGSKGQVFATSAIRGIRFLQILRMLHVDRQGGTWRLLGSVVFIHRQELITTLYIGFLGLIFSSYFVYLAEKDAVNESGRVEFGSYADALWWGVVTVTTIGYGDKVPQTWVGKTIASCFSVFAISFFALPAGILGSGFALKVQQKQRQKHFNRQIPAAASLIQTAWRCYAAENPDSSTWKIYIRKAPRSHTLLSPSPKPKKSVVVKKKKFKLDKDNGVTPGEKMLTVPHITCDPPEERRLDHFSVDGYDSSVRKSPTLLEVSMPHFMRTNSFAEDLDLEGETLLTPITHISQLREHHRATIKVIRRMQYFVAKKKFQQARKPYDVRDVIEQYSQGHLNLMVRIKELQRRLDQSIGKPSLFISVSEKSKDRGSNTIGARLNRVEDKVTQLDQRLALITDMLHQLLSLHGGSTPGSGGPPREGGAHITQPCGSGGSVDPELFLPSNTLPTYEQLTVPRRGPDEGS
CHO parental ctr: KCNQ2 inhibitor counter-screen hit in parental CHO cells. shares compounds with KCNQ2 block. thallium flux counter-screen; hits give low values. activity change, % at 10 µM. 1,000 compounds, 14% hits. AID 493029;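 further: 0% = vehicle negative controls with stimulus buffer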
KCNQ2 inh confirm: blocks rat KCNQ2 current in automated patch clamp; shares compounds with KCNQ2 block; KCNQ2-expressing cells; calls only at 10 µM; 550 compounds, 49% hits
An asterisk follows results filed as active; i = inactive; nt = not tested or not shown; + = active, no number. Unless noted, how the calls were made is not given here.

SMILES	KCNQ2 block	KCNQ2 pot	KCNQ2 inh conf	KCNQ1 spec	CHO parental ctr	others
COc1ccc(C(=O)CC(Nc2ccc([N+](=O)[O-])cc2)c2ccc(OC)cc2)cc1 (configuration not stated)	-10.5*	-10.5	-26.0%*	i	i	KCNQ2 inh confirm=i
O=C(O)CNC(=O)c1ccc(S(=O)(=O)N2CCOCC2)cc1	i	0.04	nt	nt	nt
Cc1ccc(C(=O)NNc2ncnc3c2cnn3C)cc1	i	nt	nt	nt	nt
COc1cccc(C(=O)C(C#N)=C(SC)SC)c1	i	nt	nt	nt	nt
CCN(Cc1ccccc1)C(c1ccccn1)c1nnnn1C1CCCCC1 (configuration not stated)	i	nt	nt	nt	nt
C=CC[n+]1c(/C=C2\C=Cc3cc(C)ccc3N2CC)ccc2ccccc21	-9.78*	-9.78	i	i	i
CCc1ccc(-c2nc(CSCC(=O)N3CCN(c4ccccn4)CC3)c(C)o2)cc1	-10.1*	-10.1	-37.5%*	-40.0%*	-32.5%*	KCNQ2 inh confirm=i
N=C1S/C(=C\c2ccco2)C(=O)N1c1ccc2c(c1)OCO2	i	nt	nt	nt	nt
COc1cc(NC(=O)c2csc(-c3ccncc3)n2)cc(C(=O)Nc2cccc(C(F)(F)F)c2)c1	-6.87*	-6.87	-20.0%*	i	i	KCNQ2 inh confirm=i
Cc1ccc(NC(=O)C(NC2CCCc3ccccc32)c2ccccc2)cc1Cl (configuration not stated)	-8.93*	-8.93	i	i	i
Cn1c(C(=O)N2CCCCCC2)cc2c(=O)n(C)c3ccccc3c21	i	0.64	nt	nt	nt
Cn1c2ccccc2c2c(C(=O)NCc3ccco3)cn(C3CCCCC3)c(=O)c21	-9.78*	-9.78	-26.0%*	i	i	KCNQ2 inh confirm=+
NC(=O)CSc1nc2c(c(=O)n1-c1ccccc1)C1(CCCCC1)Cc1ccccc1-2	i	0.74	nt	nt	nt
CCOC(=O)C(NC(=O)c1ccc(Cl)cc1Cl)(Nc1ccc(C)cc1)C(F)(F)F (configuration not stated)	-8.52*	-8.52	i	i	i
O=C(NC12CC3CC(CC(C3)C1)C2)N(Cc1ccccc1)Cc1ccncc1	-10.9*	-10.9	-34.0%*	i	i	KCNQ2 inh confirm=+
Nc1nc(SCC(=O)Nc2ccc(Oc3ccccc3)cc2)n[nH]1	i	3.97	nt	nt	nt
Cc1ccc(NC(=O)/C=C\C(=O)O)c([N+](=O)[O-])c1	i	nt	nt	nt	nt
N#CCCOC1(C#CCN2CCCC2)CCCCC1	i	nt	nt	nt	nt
Cc1oc2ccc(O)c(CN(C)C)c2c1C(=O)c1ccccc1	i	nt	nt	nt	nt
COc1ccc2oc(C(=O)Nc3ccc(S(=O)(=O)N(C)C4CCN(C)CC4)cc3)c(C)c2c1	i	nt	nt	nt	nt
CCN1C(=O)S/C(=C/c2ccc(Sc3nc4ccccc4[nH]3)o2)C1=O	i	0.34	nt	nt	nt
CCOc1ccc(-c2cc(C(=O)Nc3ccc4c(c3)OCCO4)c3ccccc3n2)cc1	-9.14*	-9.14	i	i	i
COc1ccc(C(=O)NCC(=O)OCC(=O)Nc2ccc(C)c(S(=O)(=O)N(C)C)c2)cc1OC	i	2.2	nt	nt	nt
O=c1[nH]n(Cc2ccccc2)c2ccccc12	i	nt	nt	nt	nt
O=C1NC(c2ccccc2)=C(c2ccc3ccccc3n2)C(c2ccccc2)N1 (configuration not stated)	i	nt	nt	nt	nt
SMILES	KCNQ2 block	KCNQ2 pot	KCNQ2 inh conf	KCNQ1 spec	CHO parental ctr	others
CCOc1ccc2nc(SCC(=O)N3CCCc4ccccc43)sc2c1	i	nt	nt	nt	nt
Cc1cccc(-c2nnc(SCc3ccc(C#N)cc3)n2Cc2ccco2)c1	-8.81*	-8.81	-26.0%*	i	i
Cc1ccc(CSc2nnc(-c3ccc(NS(=O)(=O)c4ccccc4)cc3)o2)cc1	i	nt	nt	nt	nt
CCc1ccc(NC(=O)Cn2cc([N+](=O)[O-])nc2C)cc1	i	1.94	nt	nt	nt
COc1ccc(C(=O)CNc2cccc(F)c2)cc1	i	0.86	nt	nt	nt
COc1cc(NC(=O)c2cc3cccc(OC)c3o2)cc(C(=O)Nc2cccc(C(F)(F)F)c2)c1	-7.64*	-7.64	i	i	i
O=C(COC(=O)CCc1ccccc1)NC(c1ccccc1)c1ccccc1	i	nt	nt	nt	nt
COc1ccc(OCCC(=O)OCC(=O)NCc2ccc(F)cc2)cc1	i	0.88	nt	nt	nt
COc1ccc(C2CC(=O)c3c(O)cc(O)cc3O2)c(CC=C(C)C)c1OC (configuration not stated)	-12.6*	-12.6	-33.5%*	i	i	KCNQ2 inh confirm=+
CC1OC(Oc2c(-c3cc(O)c(O)c(O)c3)oc3cc(O)cc(O)c3c2=O)C(O)C(O)C1O (configuration not stated)	i	nt	nt	nt	nt
CCCCC(=O)OCC(=O)Nc1ccc(SC(F)F)cc1	i	0.99	nt	nt	nt
O=C(COC(=O)CC(c1ccccc1)c1ccccc1)Nc1cccc(F)c1	i	nt	nt	nt	nt
COc1ccc(CCN(C)C(=O)c2cc(-c3ccccc3)nc3ccc(C)cc23)cc1OC	-7.11*	-7.11	-34.5%*	-33.5%*	-26.5%*	KCNQ2 inh confirm=+
O=C(NCCc1ccccn1)c1nc(Cn2ccc([N+](=O)[O-])n2)no1	i	0.3	nt	nt	nt
CCOc1ccc2nc(N3CCCCCC3)sc2c1	i	1.02	nt	nt	nt
CC(=O)N(CCP(=O)(c1ccccc1)c1ccccc1)Cc1ccco1	i	nt	nt	nt	nt
COc1ccc(CN2C(=NC(=O)C3CCCCC3)SC3CS(=O)(=O)CC32)cc1 (configuration not stated)	i	0.36	nt	nt	nt
O=C(Nc1cccnc1)c1cc(-c2cccc(Br)c2)nc2ccccc12	-6.72*	-6.72	-27.5%*	i	i	KCNQ2 inh confirm=i
CC(C)c1ccc2c(c1)C(N1CCNCC1)Cc1ccc(F)cc1S2 (configuration not stated)	-9.69*	-9.69	-38.5%*	-36.5%*	-31.0%*	KCNQ2 inh confirm=i
Cc1ccc(S(=O)(=O)N(CC(=O)NCCC2=CCCCC2)Cc2ccccc2)cc1	-10.8*	-10.8	-30.0%*	i	i	KCNQ2 inh confirm=i
O=C(CCC1CCCCC1)Nc1ccccc1O	i	4.5	nt	nt	nt
N/C(=N\OC(=O)c1ccccc1)c1ccn[nH]1	i	nt	nt	nt	nt
CS(=O)(=O)N(Cc1ccco1)CC(O)Cn1c2ccccc2c2ccccc21 (configuration not stated)	-8.17*	-8.17	-26.5%*	i	i	KCNQ2 inh confirm=+
CN(C)c1ccc(/C=c2/sc3n(c2=O)NC2(c4ccccc4)N(C)C(=O)N(C)C2(c2ccccc2)N=3)cc1 (configuration not stated)	i	0.68	nt	nt	nt
CC(=O)N1CCN(CC(=O)NC(=O)Nc2ccc3c(c2)OCCO3)CC1	i	1.72	nt	nt	nt
SMILES	KCNQ2 block	KCNQ2 pot	KCNQ2 inh conf	KCNQ1 spec	CHO parental ctr	others
CCc1ccc(-n2cccc2/C=C2/C(=N)N3C(=NC2=O)SN=C3S(C)(=O)=O)cc1	-10.4*	-10.4	-39.0%*	-41.0%*	-35.0%*	KCNQ2 inh confirm=i
Cc1ccc2nc(-c3ccccc3)cc(C(=O)N3CC(C)OC(C)C3)c2c1 (configuration not stated)	-9.27*	-9.27	-30.0%*	i	i	KCNQ2 inh confirm=+
COc1ccc(CCN(C)C(=O)c2cc(-c3ccc(C)cc3)nc3ccccc23)cc1OC	-6.74*	-6.74	-45.0%*	-45.5%*	-41.5%*	KCNQ2 inh confirm=+
NC(N)=N/N=C/c1ccccc1	i	nt	nt	nt	nt
COc1ccc(C(=O)NC2CCCc3c2cnn3-c2cccc(C)c2C)o1 (configuration not stated)	i	nt	nt	nt	nt
Cc1ccc(N(CC(=O)Nc2cccc(Cl)c2C)S(C)(=O)=O)cc1	i	nt	nt	nt	nt
CC(=O)c1cccc(Nc2c3c(nc4ccccc24)CCC3)c1	i	nt	nt	nt	nt
COc1ccc(C(=O)Nn2c(C)nc3ccccc3c2=O)cc1OC	i	nt	nt	nt	nt
